In PubChem BioAssay AID1159580 (chemical genetic matrix, 2015) one finds normalized growth data, which are given here for three molecules.

About 2,000 (36%) of roughly 5,500 compounds were called active. Not shown: some 18% with an inconclusive outcome. Cut-off read from the data, not from the text of the source: active = normalized growth mostly below about 0.91 (no sharp cut-off); inconclusive = no clear call, values can overlap the other calls; inactive = mostly above about 0.92. This is one part of the list.

The test can be described thus: chemical genetic growth profiling, strain panel (AID 1159580).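 Note: tested at 20 µM; growth read once vehicle control cultures reached saturation at 30 °C; 1 = growth at the plate median or of vehicle wells; lower values mean less growth of the strain.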 The following applies: S. cerevisiae deletion strains, growth OD.
Where [1] appears, read: locus YAL013W, strain DEP1, active compounds read low.
The mark [2] stands for this setting: locus YGR078C, strain PAC10, active compounds read low.
The mark [3] stands for this setting: locus YMR263W, strain SAP30, active compounds read low.
Where [4] appears, read: locus YMR307W, strain GAS1, active compounds read low.
The mark [5] stands for this setting: locus YNL128W, strain TEP1, active compounds read low.
Setting [6] is: locus YNL153C, strain GIM3, active compounds read low.
Setting [7] is: locus YPL055C, strain LGE1, active compounds read low.
[8] abbreviates: locus YBR229C, strain ROT2, active compounds read low.
Where [9] appears, read: locus YDL101C, strain DUN1, active compounds read low.
Where [10] appears, read: locus YDR150W, strain NUM1, active compounds read low.
Where [11] appears, read: locus YEL061C, strain CIN8, active compounds read low.
Setting [12] is: locus YGR229C, strain SMI1, active compounds read low.
Where [13] appears, read: locus YHR030C, strain SLT2, active compounds read low.
The mark [14] stands for this setting: locus YHR087W, strain rtc3, active compounds read low.
Where [15] appears, read: locus YJR043C, strain POL32, active compounds read low.
Where [16] appears, read: locus YJR075W, strain HOC1, active compounds read low.
The mark [17] stands for this setting: locus YLR039C, strain RIC1, active compounds read low.
The mark [18] stands for this setting: locus YLR058C, strain SHM2 (second series), active compounds read low.
Where [19] appears, read: locus YLR085C, strain ARP6, active compounds read low.
Where [20] appears, read: locus YLR262C, strain YPT6, active compounds read low.
Setting [21] is: locus YML094W, strain GIM5, active compounds read low.
[22] abbreviates: locus YMR219W, strain ESC1, active compounds read low.
[23] abbreviates: locus YNL298W, strain CLA4 (second series), active compounds read low.
Setting [24] is: locus YNL322C, strain KRE1, active compounds read low.
The mark [25] stands for this setting: locus YNR030W, strain Alg12, active compounds read low.
Where [26] appears, read: locus YPL241C, strain CIN2, active compounds read low.
Setting [27] is: locus YPR135W, strain CTF4, active compounds read low.

For `Nc1ncnc2c1ncn2[C@@H]1O[C@H](C(=O)NC2CC2)[C@H](O)C1O` (some centres undefined), the normalized growth is 1 (inactive) under setting [1]; 0.986 (inactive) (locus YAL040C, strain CLN3, active compounds read low); 1 (inactive) (locus YCL061C, strain MRC1 (second series), active compounds read low); 1 (inactive) (locus YER002W, strain NOP16, active compounds read low); 1.01 (inactive) under setting [2]; 0.986 (inactive) under setting [3]. Besides, the normalized growth was 1.04 (inactive) under setting [4]; 0.998 (inactive) under setting [5]; 1.03 (inactive) under setting [6]; 1 (inactive) (locus YNL175C, strain NOP13, active compounds read low); 0.986 (inactive) (locus YNL197C, strain WHI3, active compounds read low); 1.01 (inactive) (locus YNL224C, strain SQS1, active compounds read low). The normalized growth runs as follows: (locus YOR083W, strain WHI5 (second series), active compounds read low) 1.01 (inactive); under setting [7], 1 (inactive).
With `COC(=O)CSCCc1nc(-c2ccc([N+](=O)[O-])cc2)cs1`, the normalized growth by setting is: under setting [1], 1 (inactive); under setting [8], 0.972 (inactive); (locus YCL061C, strain MRC1, active compounds read low) 0.97 (inactive); under setting [9], 0.967 (inactive); (locus YDL134C, strain PPH21, active compounds read low) 0.976 (inactive); under setting [10], 0.991 (inactive). Besides, the normalized growth by setting is: under setting [11], 0.986 (inactive); under setting [2], 0.978 (inactive); under setting [12], 0.965 (inactive); under setting [13], 0.683 (active); under setting [14], 0.987 (inactive); under setting [15], 0.971 (inactive). For the same molecule, the normalized growth is, setting by setting: under setting [16], 0.946 (inactive); under setting [17], 0.919 (inactive); under setting [18], 0.964 (inactive); under setting [19], 0.717 (active); under setting [20], 0.915 (inactive); under setting [21], 0.994 (inactive). The normalized growth by setting is: under setting [22], 0.975 (inactive); under setting [3], 0.968 (inactive); under setting [6], 1.01 (inactive); under setting [23], 0.927 (inactive); under setting [24], 0.965 (inactive); under setting [25], 0.969 (inactive). For the same molecule, the normalized growth was 0.971 (inactive) under setting [7], 0.911 (inactive) under setting [26] and 0.894 (inactive) under setting [27].
Regarding `O=[N+]([O-])c1ccc(-c2nn[nH]n2)cc1`, the normalized growth is 0.992 (inactive) under setting [1]; 0.987 (inactive) under setting [8]; 0.988 (inactive) under setting [9]; 1.01 (inactive) under setting [10]; 1.01 (inactive) under setting [11]; 0.989 (inactive) under setting [2]. The normalized growth runs as follows: under setting [12], 0.987 (inactive); under setting [13], 0.955 (inactive); under setting [14], 0.993 (inactive); under setting [15], 1.01 (inactive); under setting [16], 0.992 (inactive); (locus YKL190W, strain CNB1, active compounds read low) 0.975 (inactive). For the same molecule, the normalized growth runs as follows: under setting [17], 0.968 (inactive); under setting [18], 0.984 (inactive); under setting [19], 1.04 (inactive); under setting [20], 0.871 (inactive); under setting [21], 1.04 (inactive); under setting [22], 0.994 (inactive). The normalized growth is, setting by setting: under setting [3], 1.01 (inactive); under setting [4], 1.11 (inactive); under setting [5], 0.971 (inactive); under setting [6], 0.995 (inactive); under setting [23], 0.965 (inactive); under setting [24], 0.99 (inactive). For the same molecule, the normalized growth by setting is: under setting [25], 0.98 (inactive); under setting [7], 0.993 (inactive); under setting [26], 0.999 (inactive); under setting [27], 0.967 (inactive).
